Only some compounds are listed: those with a hit (about 2% of all), similar ones and a draw of the others.
PAX8 inh HTS: inhibitors of PAX8-driven TPO luciferase reporter, primary screen, RMG-I cells, single concentration; inhibition, % at 12.6 µM; SteadyGlo, 24 h; 1.2% of 360,000 active;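 active = mean replicate inhibition at least 60% with every replicate also reaching 60%; inconclusive = only one of the two criteria is met; inactive = mean below 60% and not all replicates reaching 60%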;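 note: luciferase light reporting Pax8 driven TPO promoter activity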
Shn3 3UTR inh: reduction of Shn3 3'UTR firefly luciferase signal, primary screen, Schnurri-3 inhibitor project, cell-based, Clone20 osteoblasts, set 2; Clone20 osteoblast Shn3 3'UTR firefly luciferase, 24 h; AID 588674, 2011; inhibition, % at 12.5 µM; 0.52% of 360,000 active;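 active = mean inhibition of at least 75% with every replicate also reaching 75%; inconclusive = mean inhibition at least 75% but some replicate below; inactive = mean inhibition below 75%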
EWS-Fli block: EWS/Fli-driven NR0B1 reporter inhibitors, primary screen, A673 cells, NR0B1 luciferase, luminescence, MLPCN library. viability-normalised. inhibition, % at 12.6 µM. 0.67% of 350,000 active. AID 651661, 2012;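 active = mean inhibition of at least 50% after viability correction, with every replicate also passing that limit; inconclusive = mean reaches 50% but only one of two replicates passes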;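 note: firefly luciferase signal divided by Alamar Blue viability fluorescence both relative to DMSO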
CF NFkB inh: inhibitors of PAF-induced NF-kB signaling, primary screen, cell-based, GFP fluorescence, uHTS. KKLEB NF-kB-GFP reporter, GFP fluorescence overnight. inhibition, % at 5 µM. 0.86% of 360,000 active. AID 588850, 2011;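 active = at least 50% inhibition at 5 µM, scaled per plate between neutral and stimulator controls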;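 note: PAF is a Pseudomonas aeruginosa culture filtrate used as stimulus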
KKLEB tox: cytotoxicity in KKLEB CF airway cells, primary screen, cytotoxicity control for CF NF-kB inhibitor project, cell-based, uHTS, fluorescence assay plates. KKLEB CF airway cells viability, ATPlite luminescence, overnight; hits give low values; cells stimulated with P. aeruginosa culture filtrate. activity change (cytotoxicity), % at 5 µM. 0.36% of 360,000 active. AID 602141, 2011;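 active = corrected activity change at or below -50% at 5 µM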
LGR2 antag: inhibitors of bursicon-induced LGR2 CRE-luciferase signal, primary screen, cell-based, HEK293, CRE-luciferase reporter, bursicon stimulation; Drosophila bursicon receptor LGR2 (rickets); bursicon-stimulated, 4 h; inhibition, % at 9.99 µM; 0.35% of 380,000 active;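 active = drop in luminescence signal, shown as inhibition above about 50% in the replicate tests, limit read from the data, passing the limit was not always enough; inconclusive = probably only some replicates passing the limit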;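 note: agonist challenge used bursicon conditioned medium at about half maximal strength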
Each line names hits and unclear results; the compound was inactive in the other large screens; ! = a repeat was not active.

O=C(C[C@H]1C[C@@H]2c3cc(NC(=O)c4ccc5c(c4)OCO5)ccc3O[C@@H]2[C@H](CO)O1)NCc1ccc(Cl)cc1	none (no result: Shn3 3UTR inh, CF NFkB inh, KKLEB tox)
O=S(=O)(c1ccccc1F)N1CCCCN2[C@@H](CO)[C@H](c3ccc(-c4cncnc4)cc3)[C@@H]2C1	none (no result: Shn3 3UTR inh, CF NFkB inh, KKLEB tox)
C[C@@H]1CN([C@H](C)CO)C(=O)CCCn2cc(nn2)CO[C@@H]1CN(C)C(=O)c1ccc(N2CCN(C)CC2)cc1	none (no result: Shn3 3UTR inh, CF NFkB inh, KKLEB tox)
Cn1c(=O)c(/C=C/c2ccccc2)nc2ccccc21	none
Cc1noc(C)c1NC(=O)NCC[C@H]1CC[C@H](NC(=O)c2ccc(F)cc2)[C@H](CO)O1	none (no result: Shn3 3UTR inh, CF NFkB inh, KKLEB tox)
N=C1/C(=C\c2ccc(-c3ccc(C(=O)O)cc3)o2)C(=O)N=C2SC=C(c3ccccc3)N12	CF NFkB inh 72
NS(=O)(=O)c1ccc(NC2=CC(=O)C(=O)c3ccccc32)cc1	CF NFkB inh 94
Cc1cc(Br)c(OCc2ccc(C(=O)N/N=C/c3ccc[nH]3)cc2)c(Br)c1	PAX8 inh HTS 95, Shn3 3UTR inh 97, EWS-Fli block 58, CF NFkB inh 71, KKLEB tox -85
CNC[C@H]1OCCCC[C@@H](C)Oc2ccc(NC(=O)Nc3ccc4c(c3)OCO4)cc2C(=O)N([C@@H](C)CO)C[C@H]1C	none (no result: Shn3 3UTR inh, CF NFkB inh, KKLEB tox)
c1ccc(CSc2nnc(Cc3ccccn3)o2)cc1	PAX8 inh HTS 65.0 (no result: EWS-Fli block, LGR2 antag)
C[C@H]1CCCCO[C@H](CN(C)C(=O)NC2CCCCC2)[C@@H](C)CN([C@@H](C)CO)C(=O)c2cc(NC(=O)c3ccccc3)ccc2O1	none (no result: Shn3 3UTR inh, CF NFkB inh, KKLEB tox)
COCC(=O)Nc1ccc2c(c1)OC[C@@H](C)N(Cc1ccccn1)C[C@H](C)[C@H](OC)CN(C)C2=O	none (no result: Shn3 3UTR inh, CF NFkB inh, KKLEB tox)
O=C(/C=C1\NC2(CCCC2)Cc2ccccc21)C(=O)N/N=C/c1ccccc1O	Shn3 3UTR inh 91.4, CF NFkB inh 51.3
Cc1ccc(C)c(S(=O)(=O)N2CCCCC2CCNC(=O)C(=O)NCc2ccncc2)c1 (centres undefined)	PAX8 inh HTS 69.1
COc1ccc(N2CCN(C(=O)COC(=O)CCc3ccccc3)CC2)cc1	PAX8 inh HTS 76.9 (no result: LGR2 antag)
O=C(/C=C/c1ccccc1)NCCc1ccc2c(c1)OCCO2	PAX8 inh HTS 69
CC(=O)C1=C(C)NC(SCC(=O)c2ccc(Cl)c(Cl)c2)=C(C#N)C1c1ccco1 (centres undefined)	none (no result: PAX8 inh HTS)
O=C(Cc1ccc(Cl)cc1Cl)Nc1ccncc1Cl	Shn3 3UTR inh 88 (no result: PAX8 inh HTS)
COc1cccc(Nc2nnc(SCN3C(=O)c4ccccc4C3=O)s2)c1	PAX8 inh HTS 84.0 (no result: LGR2 antag)
O=C(Nc1cccc(F)c1)N1C[C@@H]2N[C@H](C1)C2c1ccc(-c2ccc(F)cc2)cc1 (some centres undefined)	PAX8 inh HTS 86! (no result: Shn3 3UTR inh, CF NFkB inh, KKLEB tox)
CCCN1CCC(N(CCc2ccccc2)Cc2ccccc2)CC1	none
CCOc1ccc(C(O)(CCC(C)C)C(CN2CCOCC2)c2ccccc2)cc1 (centres undefined)	none
CC(=O)NCCc1ccc(C(=O)COC(=O)C2CCCCC2)cc1	LGR2 antag 77.4
CCCCN(C=O)c1c(CC)nc2ccc(C(=O)Nc3cc(-c4ccccc4)ccc3OC)cn12	PAX8 inh HTS 75
CCCC(=O)Nc1ccc(Cl)c(NC(=S)NC(=O)c2cc3ccccc3o2)c1	PAX8 inh HTS 73
COc1ccc(C(=O)Nc2ccc(C)cn2)c(OC)c1	KKLEB tox -63 (no result: PAX8 inh HTS, EWS-Fli block, LGR2 antag)
CC(=O)c1cccc(-c2ccnc3c2CC(C(=O)NCc2ccco2)O3)c1 (centres undefined)	none
Nc1nonc1C(=O)NCCNCc1cc(Br)ccc1OCc1ccc(F)cc1	Shn3 3UTR inh 90 (no result: PAX8 inh HTS, EWS-Fli block, LGR2 antag)
C[C@H]1CCCCO[C@H](CN(C)S(=O)(=O)c2ccc(Cl)cc2)[C@@H](C)CN([C@@H](C)CO)C(=O)c2cc(NS(=O)(=O)c3ccc(Cl)cc3)ccc2O1	PAX8 inh HTS 83.3 (no result: Shn3 3UTR inh, CF NFkB inh, KKLEB tox)
Cc1ccc(-c2ccc([C@H]3[C@@H](CO)N4CCCCN(S(=O)(=O)c5cccc(C)c5)C[C@H]34)cc2)cc1	PAX8 inh HTS 73 (no result: Shn3 3UTR inh, CF NFkB inh, KKLEB tox, LGR2 antag)
CCC1=NN(C(=O)c2cccc(Br)c2)C(O)(c2ccc(Br)cc2)C1 (centres undefined)	CF NFkB inh 62.5, KKLEB tox -53.9
CCC(C(=O)Nc1cc(Cl)c(OC)cc1OC)c1ccccc1 (centres undefined)	none
CCC(=O)N1[C@@H]2c3ccc(C4=CCCCC4)c(=O)n3C[C@@H]2[C@@H](CO)[C@@H]1C(=O)Nc1nccs1	none (no result: Shn3 3UTR inh, CF NFkB inh, KKLEB tox)
O=C(NCCOc1ccccc1)c1cc([N+](=O)[O-])ccc1N1CCOCC1	EWS-Fli block 58
O=C(N[C@@H]1CC[C@@H](CCn2cc(C3CCCC3)nn2)O[C@@H]1CO)c1cccnc1	none (no result: Shn3 3UTR inh, EWS-Fli block, CF NFkB inh, KKLEB tox)
O=S(=O)(CCSc1nc2ccccc2o1)c1nc2ccccc2s1	CF NFkB inh 57, LGR2 antag inconclusive (no result: PAX8 inh HTS)
CNC(=O)c1nnsc1S(=O)c1ccc(Cl)cc1 (centres undefined)	Shn3 3UTR inh 97.0, CF NFkB inh 90.9, LGR2 antag 102.4
COc1ccc(-c2ccc3c(c2)[C@@H]2[C@@H](CCN2S(=O)(=O)c2ccc(OC)cc2)[C@@H](CO)N3C)cc1	PAX8 inh HTS 85 (no result: Shn3 3UTR inh, CF NFkB inh, KKLEB tox)
O=C(C[C@H]1CC[C@H]2[C@@H](COC[C@H](O)CN2CC2CCOCC2)O1)NCc1ccc(Cl)cc1	none (no result: Shn3 3UTR inh, CF NFkB inh, KKLEB tox)
C[C@@H]1CN([C@@H](C)CO)C(=O)c2cccc(NS(=O)(=O)c3ccc(Cl)cc3)c2O[C@H]1CN(C)C(=O)Nc1ccc(F)cc1	none (no result: Shn3 3UTR inh, CF NFkB inh, KKLEB tox)
CC1(C(=O)O)CCCN1C(=O)c1ccccc1OC(F)(F)F (centres undefined)	PAX8 inh HTS 73
O=C(Cc1cccs1)Nc1cccc(-c2nnc(-c3ccco3)o2)c1	none
O=C1CCC(=O)c2oc3ccccc3c2N1	none (no result: PAX8 inh HTS, EWS-Fli block, LGR2 antag)
Cc1ccc(S(=O)(=O)Nc2ccc3c(c2)C(=O)N([C@H](C)CO)C[C@H](C)[C@H](CN(C)C(=O)Nc2c(C)noc2C)OCCCC[C@@H](C)O3)cc1	none (no result: Shn3 3UTR inh, CF NFkB inh, KKLEB tox)
O=Nc1c2cc3ccccc3[nH]c-2c2ccccc12	none
COc1ccc(-c2ccc3n(c2=O)C[C@H]2[C@H](CO)[C@@H](C(=O)N(C)C)[C@@H]3N2Cc2cccnc2)cc1	none (no result: Shn3 3UTR inh, CF NFkB inh, KKLEB tox)
Cc1cc(C(=O)Nc2cccc3c2O[C@@H](CN(C)Cc2ccc4c(c2)OCO4)[C@H](C)CN([C@H](C)CO)C3=O)n(C)n1	none (no result: Shn3 3UTR inh, CF NFkB inh, KKLEB tox)
Cc1cc(Cl)ccc1N=c1ssnc1Cl	none (no result: PAX8 inh HTS, EWS-Fli block, LGR2 antag)
